NCOA3 inh: SRC3 coactivator transcriptional activity inhibitors, primary screen, cell-based, luminescence | Nuclear receptor coactivator 3 (Homo sapiens), Q9Y6Q9 | HEK293 GAL4-SRC3 luciferase reporter | inhibition, % at 3.6 µM | 360,000 tested, 0.17% active;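 active = inhibition above a per-campaign cutoff, the mean of all compounds plus 3 SD, cut at about 60% in these data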;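 also: 0% = DMSO-treated cells and 100% = gossypol-treated cells at 36 µM; higher means less SRC3-driven luciferase light from the GAL4 reporter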
NR5A2 inv ag: LRH-1 (NR5A2) inverse agonists, primary screen, cell-based, luminescence, HEK293T, StAR-luciferase reporter. Nuclear receptor subfamily 5 group A member 2 (Homo sapiens), O00482. LRH-1 transfected, 24 h. inhibition, % at 3.6 µM. 360,000 tested, 0.13% active;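 active = inhibition above the mean inhibition of all tested compounds plus 3 SD, cut at about 73% in these data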;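 also: 0% = DMSO wells and 100% = reporter-only cells lacking LRH-1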
NCOA2 inhibitor: inhibition of GAL4-SRC2 driven luciferase reporter, primary screen, SRC2 inhibitor project, cell-based, luminescence; Nuclear receptor coactivator 2 (Homo sapiens), Q15596; HEK293 GAL4-SRC2 luciferase reporter; inhibition, % at 9 µM; 370,000 tested, 0.17% active;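 active = inhibition above the mean inhibition of all tested compounds plus 3 SD, set per campaign, cut at about 52% in these data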;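 also: 0% = DMSO treated cells and 100% = cells given Gossypol at 36 µM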
SRC1 inh: SRC1 coactivator transcriptional activity inhibitors, primary screen, cell-based, luminescence | 360,000 tested, 0.12% active | inhibition, % at 3.6 µM | HEK293 GAL4-SRC1 luciferase reporter | Nuclear receptor coactivator 1 (Homo sapiens), Q15788 | AID 588354, 2011;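 active = inhibition above the campaign mean plus 3 SD, with each screening campaign given its own cutoff, cut at about 60% in these data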;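 also: 0% = DMSO treated cells and 100% = gossypol at 36 µM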
NR2F2 inh: NR2F2 transcriptional activity inhibitors, primary screen, cell-based, luciferase reporter, HEK293T, luminescence; COUP transcription factor 2 (Homo sapiens), P24468; HEK293T NGFI-A luciferase reporter; inhibition, % at 8.6 µM; 370,000 tested, 0.7% active;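 active = inhibition above a per-plate cutoff, mean inhibition of test wells between control levels plus 3 SD, cut at about 38% in these data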;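 also: cells cotransfected with COUP-TFII expression vector driving the NGFI-A reporter; 0% = median of COUP-TF2 test wells and 100% = reporter-only cells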
Gli-Sufu antag: Gli-Sufu pathway antagonists, primary screen, luciferase luminescence, Sufu-KO-LIGHT cells, uHTS. Sufu-KO-LIGHT fibroblasts, Gli luciferase reporter luminescence. inhibition, % at 5 µM. 340,000 tested, 0.74% active. AID 588413, 2011;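 active = inhibition above about 55%, limit read from the data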;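 also: 0% = DMSO-treated cells and 100% = wells with medium but no cells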
Gal4-VP16 ctr: Gal4-VP16 luciferase reporter inhibitors, counter-screen for COUP-TFII antagonist project, cell-based, luminescence, HEK293. shares compounds with NR2F2 inh. AID 687007, 2013. 2,500 tested, 25% active. inhibition, % at 8.5 µM; in the data active = inhibition above about 13%
COUP-TFII conf: NR2F2 transcriptional activity inhibitors, confirmation, cell-based, luciferase reporter, HEK293, triplicate | shares compounds with NR2F2 inh | HEK293 NGFI-A luciferase reporter, luminescence | inhibition, % at 8.5 µM | 2,500 tested, 45% active | AID 687008, 2013;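 active = mean inhibition over three repeats above a set limit taken from the earlier primary screen, cut at about 38% in these data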;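 also: 100% = cells given the luciferase reporter alone without the COUP-TF2 vector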
* hit, by the source's call; nt = no result shown. Shown are actives, neighbours in structure and some others; about 1.3% of the full set was active somewhere.

SMILES	NCOA3 inh	NR5A2 inv ag	NCOA2 inhibitor	SRC1 inh	NR2F2 inh	Gli-Sufu antag	Gal4-VP16 ctr	COUP-TFII conf
COc1ccccc1C(=O)Nc1nc2ccccc2s1	74*	66	86*	71*	91*	67*	78*	97*
CN[C@H]1C[C@H]2c3[nH]c4cccc(-c5ccccc5)c4c3CCN2C[C@H]1[C@H](C)O	nt	nt	-35	nt	-17	nt	nt	nt
Cn1c(SCC(=O)N2CCCC2)nc2ccccc21	-3	8	-7	2	0	-4	nt	nt
Cc1cc(N2CCN(C(=O)c3ccco3)CC2)c2ccccc2n1	14	19	0	-3	-15	6	nt	nt
O=C(O)CCCc1ccc2c(c1)CCc1ccccc1-2	19	-9	74*	17	75*	13	57*	49*
COc1ccc(-c2ccc3oc(-c4ccc(OC)cc4)c(C#CCO)c3c2)cc1	-129	8	10	-57	45*	5	-5	70*
Cc1nn(C)cc1C(C)NC(=O)c1cc(COc2cccc3cnccc23)on1 (stereo not drawn)	51	34	37	23	38*	28	1	12
C=CCNc1cccc2c1S(=O)(=O)N[C@H](Cc1ccccc1)CO2	nt	nt	-12	nt	5	nt	nt	nt
CC(C)N1CCCCC(NC(=O)c2ccccc2)C1=O (stereo not drawn)	nt	nt	10	nt	-15	nt	nt	nt
CC1CCCN(c2nc(NCc3ccco3)nc(N)c2[N+](=O)[O-])C1 (stereo not drawn)	17	12	1	18	41*	7	1	4
O=C(COc1ccc(Cl)cc1Cl)Nc1ccccn1	59	51	82*	63*	89*	-31	64*	82*
CCCC(=O)N1CCCC(c2cc(C(=O)Nc3ccccc3)no2)C1 (stereo not drawn)	30	29	22	28	44*	nt	-67	34
CCOC(=O)Oc1c(OC)cc(C(=O)O[C@@H]2C[C@@H]3CN4CCc5c([nH]c6cc(OC)ccc56)[C@H]4C[C@@H]3[C@H](C(=O)OC)[C@H]2OC)cc1OC	18	-5	6	16	50*	7	-12	43*
O=C(c1ccc(S(=O)(=O)c2ccc(F)cc2)c([N+](=O)[O-])c1)N1CCCCCC1	37	30	39	6	43*	48	18*	22
CCOC(=O)C1=C[C@@H](C(C)(C)C)N(S(=O)(=O)c2ccc([N+](=O)[O-])cc2)[C@H]1c1ccccc1Cl	nt	nt	11	nt	6	nt	nt	nt
CCOC(=O)[C@]12CCC=C1N(Cc1cccc3ccccc13)C(=O)[C@H](CC(=O)NCc1ccc(OC)c(OC)c1)C2	nt	2	2	nt	37*	nt	-6	13
COc1ccc(S(=O)(=O)N2CCCCCC2)c2ccccc12	nt	nt	7	nt	1	nt	nt	nt
Cc1csc(NC(=O)CCc2c(C)nc3cc(-c4ccc(Cl)cc4)nn3c2C)n1	0	9	66*	5	49*	4	-15	36
Cc1cc(N2CCN(Cc3ccccc3)CC2)n2nc(C)nc2n1	nt	nt	-38	nt	-4	nt	nt	nt
CCOC(=O)c1cnc(Nc2nc3ccccc3o2)nc1CSc1ncccn1	nt	nt	nt	nt	nt	-40	nt	nt
